# Experimental data from paper PMC5540273 (PLoS ONE, 2017).
# Tests used:
# Details in all cases: concentration: 1 μM, replicates: in singlicate; n = 1
# CDKL5 = system: CDKL5
# CHEK1 = system: CHEK1
# CHEK2 = system: CHEK2
# CIT = system: CIT
# CLK1 = system: CLK1
# CLK2 = system: CLK2
# CLK3 = system: CLK3
# CLK4 = system: CLK4
# CSF1R-autoinhibited = system: CSF1R-autoinhibited
# CSF1R = system: CSF1R
# 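Note: KINOMEscan kinase panel screen.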
Compound,%Inh (CDKL5),%Inh (CHEK1),%Inh (CHEK2),%Inh (CIT),%Inh (CLK1),%Inh (CLK2),%Inh (CLK3),%Inh (CLK4),%Inh (CSF1R-autoinhibited),%Inh (CSF1R)
Cc1cccc2c(-c3ccncn3)c(-c3ccc(F)cc3)nn12 [GW515532],0%,5%,0%,82%,99.9%,0%,100%,22%,0%,0%
COC(=O)c1cccc(NC(=O)NC2CCN(c3ccnc(Nc4ccc(OC)cc4)n3)C2)c1 (stereo not drawn) [GSK1379746],0%,0%,0%,0%,21%,100%,0%,24%,28%,0%
COc1cccc(NC(=O)Nc2ccc(C)c(-c3ccc(C(=O)Nc4ccncc4)cc3)c2)c1 [GSK1398474],0%,7%,0%,94.8%,29%,0%,65%,5%,0%,86%
O=C(Nc1n[nH]c2nc(-c3cccs3)c(Br)cc12)C1CCCC1 [SB-743341],0%,9%,9%,4%,0%,18%,31%,12%,0%,18%
CNc1nc(-c2ccc3c(N)n[nH]c3c2)cc(N2C[C@@H](C(=O)Nc3ccccc3)CC[C@H]2C)n1 [GSK2298859],1%,0%,11%,89%,33%,68%,6%,43%,0%,2%
COc1ccc(CSc2nnc(-c3ccc4ncsc4c3)o2)cc1C(F)(F)F,8%,1%,17%,9%,90.5%,39%,0%,83%,0%,1%
Cc1ccc(-c2nc(Nc3ccncc3)c3ccccc3n2)s1 [GSK189015],14%,22%,0%,42%,35%,0%,0%,28%,0%,4%
COc1ccc2cc(-c3nc(-c4ccccc4C(C)C)[nH]c3-c3ccncc3)ccc2c1 [SB-660566],37%,4%,0%,28%,12%,0%,0%,0%,0%,8%
Cn1cncc1C(=O)NC1CCN(c2ccnc(Nc3ccc(F)cc3)n2)C1 (stereo not drawn) [GSK1379717],0%,0%,0%,0%,23%,0%,0%,0%,0%,6%
CC(C)c1ccc(O)cc1Nc1ccnc2ccc(C(F)(F)F)cc12 [GW482059],0%,14%,0%,25%,14%,4%,0%,32%,0%,0%
COc1cc2ncnc(Nc3cccc(Br)c3)c2cc1OC.Cl [GI230329],0%,0%,54%,53%,31%,0%,0%,15%,44%,4%
O=C(Nc1n[nH]c2nc(-c3cccs3)c(Br)cc12)C1CC1 [SB-735297],0%,0%,0%,0%,11%,0%,0%,0%,0%,0%
Cn1cnc2c(N)ncnc21 [SKF-97623],0%,0%,24%,1%,6%,0%,2%,0%,41%,0%
CCCCc1nn2ncccc2c1-c1ccnc(NC2CC2)n1 [GW684374],0%,0%,3%,25%,40%,26%,90.7%,0%,0%,7%
O=C1NC(=O)C(c2ccc(Cl)cc2)=C1Nc1ccc(O)cc1 [SB-340867],0%,0%,0%,0%,51%,65%,0%,29%,0%,0%
Cc1ccc(NC(=O)Nc2ccccc2F)cc1-c1ccc(C(=O)Nc2ccncc2)cc1 [GSK1398477],18%,5%,0%,89%,16%,0%,3%,40%,0%,85%
CS(=O)(=O)CCNCc1nc(-c2ccc3ncnc(Nc4ccc5c(cnn5Cc5ccccc5)c4)c3c2)cs1.Cl.Cl [GW569716],14%,0%,57%,34%,24%,0%,1%,5%,39%,0%
Nc1nccc(-c2c(-c3ccc(F)cc3)ncn2C2CCN(Cc3ccccc3)CC2)n1 [SB-219980],2%,0%,8%,97.6%,0%,6%,0%,0%,15%,0%
O=C(Nc1n[nH]c2cc(-c3ccsc3)ccc12)C1CC1 [SB-732932],17%,0%,0%,0%,2%,21%,0%,7%,16%,16%
COc1ccc(Nc2nccc(N3CCC(NC(=O)C(C)c4ccc(Cl)cc4)CC3)n2)cc1 (stereo not drawn) [GSK1379812],100%,0%,0%,9%,13%,11%,0%,9%,0%,0%
Cc1c(Cn2c(C)c(C)n3c(=O)cc(N4CCOCC4)nc23)cccc1C(F)(F)F [GSK2328680],0%,0%,8%,19%,22%,0%,6%,21%,14%,0%

Compound,%Inh (CDKL5),%Inh (CHEK1),%Inh (CHEK2),%Inh (CIT),%Inh (CLK1),%Inh (CLK2),%Inh (CLK3),%Inh (CLK4),%Inh (CSF1R-autoinhibited),%Inh (CSF1R)
NS(=O)(=O)c1cccc(N/C=C2\C(=O)Nc3ccc(S(=O)(=O)Cc4c(Cl)cccc4Cl)cc32)c1 [GSK398099],0%,6%,0%,22%,43%,33%,4%,0%,0%,3%
CC(C)c1cc(-c2ccc3c(N)n[nH]c3c2)nc(N)n1 [GSK2250882],0%,0%,84%,5%,59%,21%,0%,62%,6%,5%
COc1nccc(-c2c(-c3ccc(F)cc3)ncn2CCCN2CCOCC2)n1 [SB-282852],0%,0%,0%,17%,73%,0%,0%,5%,41%,0%
COc1cccc(C2=C(Nc3cc(Cl)c(O)c(Cl)c3)C(=O)NC2=O)c1 [SB-390767],0%,100%,0%,7%,46%,0%,14%,15%,0%,0%
COc1ccc(Nc2nccc(-c3ccc(NC(=O)c4cc5cc(F)ccc5[nH]4)cc3)n2)cc1 [GSK1229496],0%,100%,26%,0%,5%,0%,19%,18%,15%,0%
Cl.Cl.Cl.N#Cc1ccc(CCNc2nccc(-c3cccc(CN4CCNCC4)c3)n2)cc1 [GSK2137462],0%,0%,0%,82%,17%,23%,0%,15%,0%,8%
Cc1ccc(NC(=O)Nc2ccc(Cl)cc2)cc1-c1ccc(C(=O)Nc2ccncc2)cc1 [GSK1398472],0%,19%,0%,89%,32%,0%,14%,42%,4%,87%
COc1ccc(Nc2nccc(N3CCC(NC(=O)c4cc5ccccc5s4)C3)n2)cc1 (stereo not drawn) [GSK1379738],0%,100%,0%,0%,24%,7%,4%,0%,0%,19%
O=C(Nc1n[nH]c2nc(-c3ccco3)c(Br)cc12)C1CCN(Cc2ccccc2)C1.O=C(O)[C@H](O)[C@@H](O)C(=O)O (stereo not drawn) [SB-742034],85%,16%,0%,0%,0%,0%,0%,7%,0%,10%
O=c1cc(N2CCOCC2)nc2n(Cc3ccccc3F)ccn12 [GSK2297428],0%,9%,0%,18%,36%,0%,22%,54%,7%,0%
CC(=O)c1c(C)c2cnc(Nc3ccc(N4CCNCC4)cn3)nc2n(C2CCCC2)c1=O,0%,0%,16%,3%,23%,0%,100%,13%,7%,7%
Nc1cccc(-c2ccc3c(N)n[nH]c3c2)n1 [GSK2192730],4%,0%,13%,17%,28%,18%,0%,0%,0%,14%
CN1c2ccc(-c3ccc(C(N)=O)cc3)cc2-c2[nH]ncc2S1(=O)=O,0%,0%,49%,0%,25%,70%,0%,15%,17%,0%
CCc1ccc(-c2ccc3c(c2)-c2n[nH]cc2S(=O)(=O)N3C)cc1,0%,0%,0%,0%,0%,0%,1%,4%,5%,0%
Cc1ccccc1Cn1ccn2c(=O)cc(N3CCOCC3)nc12 [GSK2269905],3%,0%,0%,3%,48%,0%,28%,30%,0%,26%
c1ccc(-c2ccnc3[nH]ccc23)cc1 [SB-693578],9%,12%,0%,3%,12%,8%,29%,5%,47%,8%
O=C1NC(=O)C(c2ccc(Cl)cc2)=C1Nc1cccc(Cl)c1 [SB-317651],0%,0%,0%,0%,91.6%,34%,2%,16%,6%,13%
O=c1cc(N2CCOCC2)nc2n(Cc3cccc(Cl)c3Cl)c3ccccc3n12 [GSK2299009],7%,3%,0%,21%,27%,2%,1%,8%,0%,28%
Cc1c(Cn2c3ccccc3n3c(=O)cc(N4CCOCC4)nc23)cccc1C(F)(F)F [GSK2306394],0%,12%,0%,30%,18%,11%,0%,20%,0%,0%
CC[C@@H]1CO[C@H](C(=O)Nc2ccccc2)CN1c1cc(-c2ccc3c(N)n[nH]c3c2)nc(NC)n1 [GSK2376236],0%,2%,29%,98.5%,37%,0%,7%,0%,0%,12%
Cn1cncc1-c1cc2c(Nc3ccc(OCc4ccccc4)cc3)ncnc2cn1 [GW281179],1%,2%,0%,6%,17%,0%,0%,14%,0%,0%
